Compound activity from PubChem.
GLP1R cytotox – cytotoxicity in counter-screen for GLP-1R inverse agonists; AID 624418; actives 0.13% (n = 410,000); HEK293 cAMP-luciferase reporter cells, luminescence, 24 h; Potency, µM (titrated, usually from 38.3 µM), inactives show at the top dose activity change, negative = inhibition, most hits filed as inhibitors;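 note: loss of luciferase light is scored as toxicity; potency is the fitted concentration of half-maximal effect; % is set by controls: 0 for no effect and ±100 for the full control effect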
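A 23 nL compound transfer followed 12 hours of cell culture at 37 deg C; exposure then lasted 24 hr. Luciferase assay detection reagent was dispensed and plates read for luminescence after a 12 min room-temperature wait.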
ClpP mod – qHTS Assay for Activators of ClpP; purified B. subtilis ClpP, FRET peptide cleavage, 20 min; Potency, µM (top dose mostly 57.5 µM), without a hit: at the highest dose activity change, negative = active; actives 1.9% (n = 340,000); AID 651965, 2013; active = well fitted falling curve with a large enough effect; inconclusive = small, poorly fitted or top-dose-only effect; inactive = no such curve, though single readings can be large or run the other way; note: potency is the fitted concentration of half-maximal effect; the source files actives as falling curves though it sought activators and does not explain the sign; nearly all actives have a fitted effect of over 65% in size
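Buffer: 100 mM Tris/HCl pH8, 100 mM KCl, 0.05% low protease BSA, 2.5% glycerol, 0.01% Tween-20. ClpP 10 microg/mL final; 20 min RT; delta FRET normalized to ADEP and DMSO controls.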
GLP1R ag – GLP-1 receptor (human) agonism. HEK293 GLP-1R CRE-luciferase, luminescence, 4-6 h; cells express a hypersensitive GLP-1R form. P43220. AID 624172. Potency, µM (doses to about 45.6 µM), for the others: at the highest dose activation, most hits filed as activators. actives 0.007% (n = 380,000); note: potency is the fitted concentration of half-maximal effect; % of control where 0% means no effect
GLP1R inv ag – acts as inverse agonist at human GLP-1 receptor | HEK293 GLP-1R CRE-luciferase, luminescence, 24 h; GLP-1R form is constitutively active | Potency, µM (top dose mostly 38.3 µM), without a hit: at the top dose activity change, negative = inhibition, usual class: inhibitors | actives 1.6% (n = 410,000); note: potency is the fitted concentration of half-maximal effect; % is set by controls: 0 for no effect and ±100 for the full control effect; nearly all actives have a fitted effect of over 55% in size
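Inverse agonism was detected as reduced cAMP-driven luciferase luminescence after 24 h compound treatment. The cells were HEK293 clones expressing constitutively active human GLP-1R with the reporter. Reporter-only and GPR119 cell lines served as counterscreen controls.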
DRD3 antagonist – D3 dopamine receptor (human) antagonism. max response, negative = inhibition, %. P35462. D3R cells, DiscoveRx beta-arrestin luminescence, antagonist mode; stronger effect = lower value. AID 652054. actives 2.5% (n = 360,000); in the data active = max response below about -50%; inconclusive = no clear call, values can overlap the other calls; note: % is set by controls: 0 for no effect and ±100 for the full control effect
Target sequence (P35462 whole entry, looked up): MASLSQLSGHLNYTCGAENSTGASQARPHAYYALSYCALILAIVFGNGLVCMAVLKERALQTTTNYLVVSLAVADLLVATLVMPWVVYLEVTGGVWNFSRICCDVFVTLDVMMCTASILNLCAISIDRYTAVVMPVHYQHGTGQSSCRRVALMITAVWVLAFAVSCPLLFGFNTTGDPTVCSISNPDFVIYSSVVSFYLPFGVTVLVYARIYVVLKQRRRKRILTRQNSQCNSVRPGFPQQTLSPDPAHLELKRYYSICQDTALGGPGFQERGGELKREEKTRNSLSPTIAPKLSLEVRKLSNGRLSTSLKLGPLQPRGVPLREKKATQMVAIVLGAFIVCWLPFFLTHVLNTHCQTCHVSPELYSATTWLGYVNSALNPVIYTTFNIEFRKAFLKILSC
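Cells plated overnight at 1500 cells/well, then exposed to library compounds with dopamine controls for 90 minutes at 37 degrees C. DiscoveRx reagent added for 30–60 minutes at room temperature; luminescence read, quantitative HTS format.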
D3 ag – agonists of human D3 dopamine receptor; AID 652048; P35462; D3R DiscoveRx beta-arrestin cells, luminescence, 90 min; actives 0.58% (n = 410,000); max activation, %; in the data active = max activation above about 30%; note: 0% is about no effect
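Agonist mode: compounds and dopamine controls were applied to plated cells for 90 min at 37 degrees C after an overnight attachment at 1500 cells/well. Luminescent read-out followed 30 - 60 minutes at room temperature with DiscoveRx detection reagent.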
* hit, by the source's call; ? = inconclusive; . = no result shown; [ ] = remark or other dose. This is a sample that favours compounds with a hit; in the whole collection about 5.7% have one here. Unless noted, calls come from the whole dose curve; as a rule, active = well fitted curve in the direction sought with a large enough effect; inconclusive = small, poorly fitted or top-dose-only effect, or another doubt; inactive = no such curve, though single readings can be large; an effect the other way counts as inactive or inconclusive.

SMILES	GLP1R cytotox	ClpP mod	GLP1R ag	GLP1R inv ag	DRD3 antagonist	D3 ag
CCCOc1ccc(NC(=O)CC2C(=O)N(CC)C(=S)N2CCCN2CCN(Cc3ccccc3)CC2)cc1 (stereo unspecified)	?	-1%	-3%	7.1µM*	-18	-22
S=C1NC2=C(CCC/C2=C\c2ccc(Cl)cc2)C(c2ccc(Cl)cc2)N1 (stereo unspecified)	-26%	0%	-1%	7.9µM*	?	-19
Cc1ccc(OCCCCn2nnc3sc4c(c3c2=O)CCC(C)C4)cc1 (stereo unspecified)	8%	-2%	.	8%	.	7
COc1ccc(CNC(=O)c2ccc(CS(=O)Cc3ccccc3Cl)o2)cc1 (stereo unspecified)	-3%	2%	.	-1%	.	-18
FC(F)Oc1ccc(NC(=S)N2CCN(Cc3ccccc3)CC2)cc1	-1%	8.9µM*	1%	?	-14	-9
CN[C@H](CC(C)C)C(=O)N[C@H]1C(=O)N[C@@H](CC(N)=O)C(=O)N[C@H]2C(=O)N[C@H]3C(=O)N[C@H](C(=O)N[C@H](C(=O)O)c4cc(O)cc(O)c4-c4cc3ccc4O)[C@H](O)c3ccc(c(Cl)c3)Oc3cc2cc(c3O[C@@H]2OC(CO)[C@@H](O)[C@H](O)[C@H]2O[C@H]2C[C@](C)(N)[C@H](O)[C@H](C)O2)Oc2ccc(cc2Cl)[C@H]1O (stereo partly specified)	.	.	-4%	.	.	.
COc1ccc(-c2nc3c(c(SCC(=O)N4CCCCC4)n2)Cc2c(CO)cnc(C)c2O3)cc1	-16%	0%	.	-25%	.	-16
CN(Cc1ccc(Cl)c(Cl)c1)C(C(=O)NCc1ccccc1)c1ccco1 (stereo unspecified)	-13%	0%	.	?	-16	0
CC(C)(C)c1ccc(Oc2cccc(C3CC(=O)C(C4NCCc5ccccc54)C(=O)C3n3cncn3)c2)cc1 (stereo unspecified)	-22%	-3%	-5%	6.3µM*	0	2
CCCn1c(C(=O)OC)cc2c1ccn2-c1ccc(F)cc1	-15%	28µM*	3%	-7%	38	4
COCCCNC(=O)CSc1nc2ccccc2c(=O)n1Cc1ccc2c(c1)OCO2	-2%[7.66 µM]	28µM*	0%	11%[7.66 µM]	12	1
O=S(=O)(NCC(c1cccs1)S(=O)(=O)c1ccccc1)c1ccc(F)cc1 (stereo unspecified)	1%	2%	.	-9%	.	-10
Cc1ccc(Cl)cc1-n1ncc2c(NC3CCCCCC3)ncnc21	-28%	-4%	.	4.5µM*	.	-28
O=C(Nc1ccc(Cl)cc1)N1CCSC1=NCc1ccccc1	19%	1%	1%	-5%	18	1
CC(C)(C)c1ccc(C(=O)NC(=S)N2CCCC2)cc1	-22%	-3%	21%	-15%	-16	0
Cc1ccccc1Cn1c(=O)n(CCC(=O)NCc2ccc3c(c2)OCO3)c(=O)c2ccccc21	9%	-1%	-6%	36%	-2	1
CCSc1ccc(-c2nn(-c3ccccc3)cc2/C=C(/C#N)C(=O)NCCCOC)cc1	15%	0%	1%	2%	15	37*
O=C(c1nc(-c2ccc(Cl)cc2)n2c1CCCCC2)N1CCN(c2ccc(F)cc2)CC1	-14%	0%	.	10µM*	.	1
Cc1ccc(/C=N/N2CCN(Cc3ccc(C)cc3)CC2)cc1	0%	.	12%	-49%	-6	-21
COc1ccc(-c2nc(C#N)c(NCc3cccnc3)o2)cc1OC	-15%	28µM*	?	0%	24	2
CC(C)C[C@H]1COCCS(=O)(=O)N1Cc1ccccc1F	7%	1%	2%	23%	-4	42*
CC(=O)c1cccc(OCC(O)CNCCc2ccc(Cl)cc2)c1 (stereo unspecified)	14%	0%	-1%	-24%	1	-6
O=c1nc2c(-c3ccccc3F)n[nH]n2c2ccccc12	-8%	28µM*	-1%	44%	6	-7
O=[N+]([O-])c1ccc(O)c(/C=N/n2cnnc2)c1	2%	-2%	-2%	45%	-83*	-11
CCN(CCO)c1ccc(Nc2cc(-c3ccc(-c4ccccc4)cc3)ncn2)cc1	-21%	1%	9%	?	105	18
